Experimental data: PubChem BioAssay AID1159580 (chemical genetic matrix, 2015)
About 2,000 (36%) of roughly 5,500 compounds were called active. About 18% were inconclusive and are not listed. Rule as the data show it: active = normalized growth mostly below about 0.91 (no sharp cut-off); inconclusive = no clear call, values can overlap the other calls; inactive = mostly above about 0.92. The list shows a part of the results.

Experiment: chemical genetic growth profiling, strain panel (AID 1159580);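 also: tested at 20 µM; growth read once vehicle control cultures reached saturation at 30 °C; 1 = growth at the plate median or of vehicle wells; lower values mean less growth of the strain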
Details: growth OD

Measured: normalized growth

N[C@@H](CCC(=O)N[C@@H](CS)C(=O)NCC(=O)O)C(=O)O
inactive: S. cerevisiae deletion strains, locus YKL009W, strain mrt4, active compounds read low 0.954 | S. cerevisiae deletion strains, locus YKL068W, active compounds read low 0.996 | S. cerevisiae deletion strains, locus YKL085W, strain MDH1 (second series), active compounds read low 0.979 | S. cerevisiae deletion strains, locus YKL085W, strain MDH1, active compounds read low 0.979 | S. cerevisiae deletion strains, locus YKL160W, strain elf1, active compounds read low 0.978 | S. cerevisiae deletion strains, locus YKL190W, strain CNB1, active compounds read low 0.993 | S. cerevisiae deletion strains, locus YKR001C, strain vps1, active compounds read low 0.994 | S. cerevisiae deletion strains, locus YKR026C, strain gcn3, active compounds read low 0.987 | S. cerevisiae deletion strains, locus YKR091W, strain srl3, active compounds read low 0.985 | S. cerevisiae deletion strains, locus YLL001W, strain dnm1, active compounds read low 0.963 | S. cerevisiae deletion strains, locus YLL026W, active compounds read low 0.975 | S. cerevisiae deletion strains, locus YLL041C, strain sdh2, active compounds read low 1 | S. cerevisiae deletion strains, locus YLR027C, strain aat2, active compounds read low 0.97 | S. cerevisiae deletion strains, locus YLR039C, strain RIC1, active compounds read low 0.981 | S. cerevisiae deletion strains, locus YLR058C, strain SHM2, active compounds read low 0.996 | S. cerevisiae deletion strains, locus YLR102C, strain apc9, active compounds read low 0.986 | S. cerevisiae deletion strains, locus YLR113W, strain HOG1, active compounds read low 0.97 | S. cerevisiae deletion strains, locus YLR221C, strain rsa3, active compounds read low 1 | S. cerevisiae deletion strains, locus YLR258W, strain gsy2, active compounds read low 1.01 | S. cerevisiae deletion strains, locus YLR262C, strain YPT6 (second series), active compounds read low 1 | S. cerevisiae deletion strains, locus YLR262C, strain YPT6, active compounds read low 0.92 | S. cerevisiae deletion strains, locus YLR268W, strain sec22, active compounds read low 0.983 | S. cerevisiae deletion strains, locus YLR320W, strain mms22, active compounds read low 1.02 | S. cerevisiae deletion strains, locus YLR330W, strain CHS5, active compounds read low 0.999 | S. cerevisiae deletion strains, locus YLR342W, strain FKS1 (second series), active compounds read low 1.03 | S. cerevisiae deletion strains, locus YLR342W, strain FKS1, active compounds read low 0.982 | S. cerevisiae deletion strains, locus YLR357W, strain rsc2, active compounds read low 0.973 | S. cerevisiae deletion strains, locus YLR370C, strain arc18, active compounds read low 0.985 | S. cerevisiae deletion strains, locus YLR371W, strain rom2, active compounds read low 0.979 | S. cerevisiae deletion strains, locus YLR384C, strain iki3, active compounds read low 0.98 | S. cerevisiae deletion strains, locus YLR418C, strain cdc73, active compounds read low 0.98 | S. cerevisiae deletion strains, locus YML016C, strain PPZ1, active compounds read low 1 | S. cerevisiae deletion strains, locus YML032C, strain rad52, active compounds read low 0.989 | S. cerevisiae deletion strains, locus YML120C, strain ndi1, active compounds read low 0.981 | S. cerevisiae deletion strains, locus YML124C, strain tub3, active compounds read low 0.995 | S. cerevisiae deletion strains, locus YMR058W, strain fet3, active compounds read low 0.99 | S. cerevisiae deletion strains, locus YMR078C, strain ctf18, active compounds read low 0.977 | S. cerevisiae deletion strains, locus YMR125W, strain sto1, active compounds read low 1 | S. cerevisiae deletion strains, locus YMR129W, active compounds read low 1 | S. cerevisiae deletion strains, locus YMR205C, strain PFK2, active compounds read low 0.993 | S. cerevisiae deletion strains, locus YMR223W, strain ubp8, active compounds read low 0.985 | S. cerevisiae deletion strains, locus YMR231W, strain pep5, active compounds read low 1.02 | S. cerevisiae deletion strains, locus YMR307W, strain GAS1, active compounds read low 1.12 | S. cerevisiae deletion strains, locus YNL067W, strain RPL9B, active compounds read low 0.969 | S. cerevisiae deletion strains, locus YNL071W, strain lat1, active compounds read low 1.01 | S. cerevisiae deletion strains, locus YNL128W, strain TEP1, active compounds read low 0.963 | S. cerevisiae deletion strains, locus YNL183C, strain NPR1, active compounds read low 0.97 | S. cerevisiae deletion strains, locus YNL209W, strain ssb2, active compounds read low 1.01 | S. cerevisiae deletion strains, locus YNL233W, strain BNI4, active compounds read low 0.989 | S. cerevisiae deletion strains, locus YNL248C, strain rpa49, active compounds read low 1.03 | S. cerevisiae deletion strains, locus YNL250W, strain rad50, active compounds read low 0.987 | S. cerevisiae deletion strains, locus YNL271C, strain bni1, active compounds read low 0.982 | S. cerevisiae deletion strains, locus YNL298W, strain CLA4, active compounds read low 0.986 | S. cerevisiae deletion strains, locus YNL307C, strain MCK1, active compounds read low 0.99 | S. cerevisiae deletion strains, locus YNL322C, strain KRE1 (second series), active compounds read low 0.998 | S. cerevisiae deletion strains, locus YNR049C, strain mso1, active compounds read low 0.996 | S. cerevisiae deletion strains, locus YNR052C, strain pop2, active compounds read low 0.988 | S. cerevisiae deletion strains, locus YOL006C, strain TOP1, active compounds read low 0.986 | S. cerevisiae deletion strains, locus YOL012C, strain htz1 0.759 | S. cerevisiae deletion strains, locus YOL147C, strain pex11, active compounds read low 0.995 | S. cerevisiae deletion strains, locus YOR001W, strain rrp6, active compounds read low 0.971 | S. cerevisiae deletion strains, locus YOR061W, strain CKA2, active compounds read low 0.993 | S. cerevisiae deletion strains, locus YOR069W, strain VPS5, active compounds read low 1 | S. cerevisiae deletion strains, locus YOR070C, strain gyp1, active compounds read low 1.02 | S. cerevisiae deletion strains, locus YOR080W, strain dia2, active compounds read low 0.988 | S. cerevisiae deletion strains, locus YOR083W, strain WHI5, active compounds read low 0.973 | S. cerevisiae deletion strains, locus YOR106W, strain vam3, active compounds read low 0.987 | S. cerevisiae deletion strains, locus YOR136W, strain idh2, active compounds read low 0.993 | S. cerevisiae deletion strains, locus YOR144C, strain elg1, active compounds read low 0.995 | S. cerevisiae deletion strains, locus YOR184W, strain ser1, active compounds read low 0.989 | S. cerevisiae deletion strains, locus YOR231W, strain MKK1, active compounds read low 0.966 | S. cerevisiae deletion strains, locus YOR265W, strain rbl2, active compounds read low 0.996 | S. cerevisiae deletion strains, locus YOR270C, strain vph1, active compounds read low 1.03 | S. cerevisiae deletion strains, locus YOR290C, strain snf2, active compounds read low 1.01 | S. cerevisiae deletion strains, locus YOR316C, strain cot1, active compounds read low 0.998 | S. cerevisiae deletion strains, locus YPL051W, strain arl3, active compounds read low 0.993 | S. cerevisiae deletion strains, locus YPL078C, strain atp4, active compounds read low 0.972 | S. cerevisiae deletion strains, locus YPL106C, strain sse1, active compounds read low 0.985 | S. cerevisiae deletion strains, locus YPL240C, strain hsp82, active compounds read low 1.01 | S. cerevisiae deletion strains, locus YPL241C, strain CIN2, active compounds read low 0.993 | S. cerevisiae deletion strains, locus YPL256C, strain CLN2, active compounds read low 0.913 | S. cerevisiae deletion strains, locus YPR119W, strain clb2, active compounds read low 0.988 | S. cerevisiae deletion strains, locus YPR141C, strain kar3, active compounds read low 0.981 | S. cerevisiae deletion strains, locus YPR163C, strain tif3, active compounds read low 0.996 | S. cerevisiae deletion strains, locus YPR167C, strain met16, active compounds read low 0.98 | S. cerevisiae deletion strains, strain wtn01, active compounds read low 0.984 | S. cerevisiae strains, strain wild type, active compounds read low 0.998
